Measured values as given in the supplement of paper PMC9135407.
Structures can show the parent of a compound that is named as a salt.

These molecules were tested on primary human hepatic stellate cells (donor 1) (assay: PSMB2 reference mRNA level vs DMSO (fold); higher = more PSMB2 expression). Conditions: 48 h.
Protocol: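 Secondary qRT-PCR screen in primary human HSCs (donor 1), 384-well plates, with compounds dispensed in quadruplicate and incubated for 48 h. Cells-to-CT lysates were used for multiplexed TaqMan qPCR of ACTA2 or COL1A1 with PSMB2 as reference. Fold changes versus DMSO come from a linear model (Ct_gene ~ Ct_PSMB2 + plate + chemical). A hit is defined as COL1A1 and ACTA2 FC <0.5 (FDR <0.05) with PSMB2 between 0.2 and 2.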

SMILES | PSMB2 reference mRNA level
CCCCCCCCc1ccc(CCC(N)(CO)CO)cc1 [Fingolimod (FTY720) HCl] (11.1 µM) | 3.91
Cc1ccc(-c2ccc3c(ccc4sc5c(c43)NC[C@@H](C)NC5=O)n2)cn1 (33.3333 µM) | 3.41
CN(C)Cc1c(C(=O)NCCOc2ccc(C(=O)NO)cc2)oc2ccccc12 (33.3333 µM) | 0.5
Cc1cccc(Nc2nc(-c3ccncc3)cs2)c1 (11.1 µM) | 1.45
CCN(CC)CCCCNc1ncc2cc(-c3c(Cl)cccc3Cl)c(NC(=O)NC(C)(C)C)nc2n1 (33.3333 µM) | 0.792
CN1CCN(Cc2ccc(-c3cnc4[nH]cc(-c5ccc6[nH]ccc6c5)c4c3)cc2)CC1 (6.66667 µM) | 0.507
CCCCCCCCCCCCC/C=C/[C@@H](O)[C@H](CO)N(C)C [N,N-Dimethylsphingosine] (3.33333 µM) | 0.511
CCc1cc2c(cc1CC)CC(NC[C@H](O)c1ccc(O)c3[nH]c(=O)ccc13)C2 [Indacaterol Maleate] (33.3333 µM) | 0.728
CN1CCC(NC(=O)c2cc(-c3c(O)cc(O)cc3Oc3ccc([N+](=O)[O-])cc3)on2)CC1 (33.3333 µM) | 0.306
CCN(CC)CCOc1ccc(Cc2ccccc2)cc1 [DPPE fumarate] (33.3333 µM) | 0.798
NS(=O)(=O)C#Cc1ccccc1 [Pifithrin->m] (33.3333 µM) | 5.28
CCN(CC)CCNC(=O)c1c(C)[nH]c(/C=C2\C(=O)Nc3ccc(F)cc32)c1C (6.66667 µM) | 2.81
COC(=O)C[C@](O)(CCCC(C)(C)O)C(=O)O[C@@H]1C(OC)=C[C@]23CCCN2CCc2cc4c(cc2[C@H]13)OCO4 [Homoharringtonine] (33.3333 µM) | 0.38
O=C1NCN(c2ccccc2)C12CCN(CCCC(c1ccc(F)cc1)c1ccc(F)cc1)CC2 [Fluspirilene] (14.0333 µM) | 1.38
COc1cc2ncn(-c3cc(OCc4ccccc4C(F)(F)F)c(C(N)=O)s3)c2cc1OC (33.3333 µM) | 1.6
C[C@@H](CN1CCC(n2c(=O)[nH]c3cc(Cl)ccc32)CC1)NC(=O)c1ccc2ccccc2c1 (33.3333 µM) | 0.16
CN1CCN2c3ccccc3Cc3ccccc3C2C1 (stereo not given) [Mianserin hcl] (25.2333 µM) | 1.26
Cc1cnc(-c2cnc(NCCNc3ccc(C#N)cn3)nc2-c2ccc(Cl)cc2Cl)[nH]1 (33.3333 µM) | 2.78
CNCc1ccc(-c2[nH]c3cc(F)cc4c3c2CCNC4=O)cc1 (33.3333 µM) | 0.974
CCC/C=C\C=C/C(=O)N[C@@H](CC(N)=O)C(=O)NC(CC(N)=O)C(=O)N[C@@H](C(=O)N[C@H](CCCN)C(=O)N[C@@H](C(=O)N[C@@H](C(=O)N[C@@H](C(=O)N[C@H](C(=O)N[C@@H](Cc1ccccc1)C(=O)N[C@H](CCCN)C(=O)NC(C(=O)N[C@H](C(=O)NC(C(=O)NCC(=O)N[C@@H](CC(C)C)C(=O)N[C@H](C)C(=O)NC(C(=O)O)C1CCC(O)C(Cl)C1)C1CCC(O)CC1)[C@H](C)O)C1CCC(O)CC1)[C@H](C)O)C1CCC(O)CC1)C1CCC(O)CC1)[C@H](C)O)C1CCC(O)CC1 (stereo not given in full) (33.3333 µM) | 0.369

SMILES | PSMB2 reference mRNA level
O=C(O[C@H]1CN2CCC1CC2)N1CCc2ccccc2[C@@H]1c1ccccc1 [Solifenacin succinate] (33.3333 µM) | 0.935
Clc1ccccc1CNCC1CCC(CNCc2ccccc2Cl)CC1 (stereo not given) (33.3333 µM) | 0.138
CCN(CC)CC#CCOC(=O)C(O)(c1ccccc1)C1CCCCC1 (stereo not given) [Oxybutynin chloride] (16.9333 µM) | 1.08
O=C1NC(=O)/C(=C/c2ccc(-c3ccc(F)cc3O)o2)S1 (33.3333 µM) | 3.41
CNCc1ccc(C)c(NC(=O)c2ccc(Nc3nc(-c4ccccc4)c4ccccc4n3)cc2)c1 (33.3333 µM) | 0.000816
COc1ccccc1OCCNCC(O)COc1cccc2[nH]c3ccccc3c12 (stereo not given) [Carvedilol] (33.3333 µM) | 2.15
NC1(c2ccc(-c3nc4ccn5c(=O)[nH]nc5c4cc3-c3ccccc3)cc2)CCC1 (11.1 µM) | 3.72
O=C1Nc2ccccc2/C1=C1/Nc2ccccc2C1=O [Indirubin] (63.5333 µM) | 1.03
CCNC(=O)c1noc(-c2cc(C(C)C)c(O)cc2O)c1-c1ccc(CN2CCOCC2)cc1 (11.1 µM) | 1.72
C#C[C@]1(O)CC[C@H]2[C@@H]3CCC4=Cc5oncc5C[C@]4(C)[C@H]3CC[C@@]21C [Danazol] (33.3333 µM) | 0.993
O=S(=O)(NCCNC/C=C/c1ccc(Br)cc1)c1cccc2cnccc12 [H-89, Dihydrochloride] (11.1 µM) | 1.02
Cc1ccc(NC(=O)c2ccc(CN3CCN(C)CC3)cc2)cc1Nc1nc(-c2cccnc2)cs1 [Masitinib (AB1010, Masivet)] (6.66667 µM) | 0.679
[O-][S+](c1ccccc1)c1ccc2nnnn2n1 (stereo not given) (33.3333 µM) | 0.000399
CCCCc1oc2ccccc2c1C(=O)c1cc(I)c(OCCN(CC)CC)c(I)c1 (33.3333 µM) | 0.537
Nc1ccc(C(=O)Nc2cccc(-c3nc(N4CCOCC4)c4oc5ncccc5c4n3)c2)cn1 (6.66667 µM) | 3.27
NC(N)=NC(=O)c1nc(Cl)c(N2CCCCCC2)nc1N [5-(N,N-hexamethylene)amiloride] (33.3333 µM) | 0.641
CN(C)C/C=C(/c1ccc(Br)cc1)c1cccnc1 [Zimelidine dihydrochloride] (11.1 µM) | 0.28
CC(C)(C)c1cc(NC(=O)Nc2ccc(-c3cn4c(n3)sc3cc(OCCN5CCOCC5)ccc34)cc2)no1 [Quizartinib  (AC220)] (11.1 µM) | 2.12
c1ccc2c(NCCCCCCCNc3c4c(nc5ccccc35)CCCC4)c3c(nc2c1)CCCC3 [bis(7)-Tacrine] (3.33333 µM) | 0.971
CS(=O)(=O)CCNCc1ccc(-c2ccc3ncnc(Nc4ccc(OCc5cccc(F)c5)c(Cl)c4)c3c2)o1 (6.66667 µM) | 1.27
